Test results published in ChEMBL document CHEMBL4513216, “Probing the Open Global Health Chemical Diversity Library for Multistage-Active Starting Points for Next-Generation Antimalarials” (ACS Infect Dis, 2020).
Among all 69,000 compounds or so, about 8,600 (12%) showed an effect of 50% or more. The sample as a whole holds a higher share of strong results than the screen did.

What follows are molecules tested on Plasmodium berghei (assay: Screen against P. berghei liver stage (PbLuc), transformed with Luciferase, at 10uM). Details: tested at 10 uM.
Assay type: functional, HepG2

SMILES	INHIBITION
Cc1cnc(C(=O)NCc2cccnc2OC(C)C)cn1	33.7%
CC(C)Oc1ccc(CN2CCCC(N3CCOCC3)C2)cc1CO (centres undefined)	82.9%
COc1ccc(-n2cc3[nH][nH]c(=O)n3c2=O)cc1	-3%
N#Cc1ccc(S(=O)(=O)NC(=O)c2ccc3c(c2)COC3)cc1	6.61%
CCN(CC)CCNC(=O)c1cnc(-c2ccccc2)nc1	-8.07%
CN(CC1CCOC1)S(=O)(=O)c1cccc(C(=O)N2CCCCCC2)c1 (centres undefined)	-7.57%
O=C(NCc1cccnc1)NC1CCC2(CCC(=O)N2CC2CC2)CC1 (centres undefined)	40.3%
CC(C)(NCC(=O)NCC1CC1)c1ccc2c(c1)OCCO2	-36.3%
COc1ccc(C2CCCN2C(=O)NCCn2ccnc2)cc1OC (centres undefined)	-20.965%
Cc1nc(N(C)C)nc(NCCc2c[nH]cn2)c1C	-38%
CN1[C@H](CN2CCCC2)C[C@@H]2CN(C(=O)Cc3cccs3)CC[C@@H]21	49.1%
Cn1cc(C(=O)Nc2cc(F)ccc2OCC2CCCO2)ccc1=O (centres undefined)	13.6%
Cc1nc(C2CCCN2C(=O)c2ccc(N(C)C)nn2)no1 (centres undefined)	-16.98%
COC(=O)c1ccn(COc2ccccc2Cl)n1	-15.5%
C[C@@H]1CN(Cc2nc(C(N)=O)no2)CC[C@@]1(O)C1CCOCC1	59.1%
COc1ccccc1-c1cc(C(=O)Nc2nc[nH]n2)[nH]n1	-36%
CNC(=O)C1CN(C(=O)c2ccncc2)CCN(S(C)(=O)=O)C1 (centres undefined)	7.7%
O=S(=O)(c1ccccc1F)N1CCCC(c2nccs2)C1 (centres undefined)	61.7%
Cc1cc(CN(C)C(=O)NCC(C)N2CCc3ccccc32)no1 (centres undefined)	15.6%
CC(=O)CN1CCC2(CC1)c1ccccc1[C@@H](N1CCSCC1)[C@@H]2O	22.3%
CC(C)C(C)NC(=O)Nc1ccc(CS(C)(=O)=O)cc1 (centres undefined)	3.16%
COCCCS(=O)(=O)N1CCN(C(C)(C)CO)CC1	27.65%
Cc1nc(CCC(=O)NC2CCC2)cc(C2CCCNC2)n1 (centres undefined)	26.8%
O=C(c1cc2c(s1)CCOC2)N1CCCC1Cn1cccn1 (centres undefined)	8.64%
CN(C)CCN(Cc1cccc(C(F)(F)F)c1)C(=O)c1cc[nH]n1	22.4%

SMILES	INHIBITION
CN(C)c1ncnc2c1CCN(CC1CCOC1)CC2 (centres undefined)	19.9%
O=c1cc(N2CCNCC2)cnn1Cc1noc(C2CCCC2)n1	78.6%
CCOc1ccc(NC(C)=O)cc1S(=O)(=O)Nc1nnc(C)s1	21.8%
CCC(CC)CN1CCC(n2cc(C3CCCC3)nn2)CC1	60.4%
Cc1cnc(N2C[C@H]3C[C@H](C(=O)N4CCN(C)CC4)N(C)[C@H]3C2)nc1	-18.2%
CC(C)Oc1ccc(CN2CCCC(N3CCCC3)C2)cc1CO (centres undefined)	20%
CN1[C@H](Cn2cccn2)C[C@@H]2CN(Cc3cccs3)CC[C@@H]21	28.3%
CNc1nc(C)c(C(=O)N2CCCCC2CCc2ccccc2)s1 (centres undefined)	-14.7%
O=C(O)c1cc(-c2ccncc2)cc(S(=O)(=O)N2CCCCCC2)c1	-8%
CCNC(=O)[C@@H]1C[C@@H](NC(=O)c2cc(C)on2)CN1Cc1ccccn1	54.8%
O=C1CC(c2cccs2)Cc2[nH]c(=O)c(C(=O)NC3CCCC3)cc21 (centres undefined)	59.5%
Cc1cccc(CNc2ccc(C(=O)N3CCC(CO)CC3)cc2)c1	38.3%
O=C(N1CCCC1)N1CC[C@H]2[C@H]1CCN2c1ncccn1	19.8%
CCC(=O)Nc1c(C)nn(COc2cccc(F)c2)c1C	26.7%
Cc1ccc(C(=O)NCC(O)c2ccc(F)c(F)c2)c(=O)[nH]1 (centres undefined)	26.6%
Cc1nccn1C1CCCN(C(=O)c2cc(Cl)c3c(c2)OCO3)C1 (centres undefined)	-15.5%
CCn1cc(CN(C)S(=O)(=O)c2ccccc2)cn1	35.8%
CCc1nc(CC(=O)N2CCn3c(C)nnc3C2)cs1	27.45%
CC(C)c1csc(C2CCCN(C(=O)Cn3ccccc3=O)C2)n1 (centres undefined)	9.25%
O=c1[nH]c2nc(NCC3CCCO3)ncc2c(=O)n1-c1cccc(F)c1 (centres undefined)	-26.2%
Cc1nnnn1-c1cc(NCc2cccc(C#N)c2)ccc1F	31%
O=C1NCC(c2ccc(F)cc2)Cc2[nH]c(CCN3CCCC3)nc21 (centres undefined)	43.9%
COc1cccc2cc(CNC(=O)N3CCC(N4CCCC4)C3)oc12 (centres undefined)	54.4%
O=C(c1cccc(F)c1)N1CC[C@H]2[C@H]1CCN2CC1CCOCC1	59%
CCOCCN1CCC(C(=O)c2cc(F)ccc2F)CC1	60.5%

SMILES	INHIBITION
Clc1ccc(-n2cnnc2CCCN2CCOCC2)cc1	15.6%
O=C(CN1CCCC(c2ccn[nH]2)C1)Nc1nncs1 (centres undefined)	56.3%
CCOCC1CN(Cc2ccccn2)Cc2nn(CC3CC3)cc21 (centres undefined)	-2.17%
N#Cc1cn[nH]c1NCc1cc(Br)ccc1O	27.5%
CNC(=O)c1cn2cc(-c3ccc(F)cc3)n(CC=C(C)C)c(=O)c2n1	69.3%
O=C(NCC1CC1)C1CCC2(CCN(C(=O)c3ccncc3)CC2)O1 (centres undefined)	-6.05%
CO[C@H]1CN(C(=O)c2ccccn2)[C@@H]2CCCO[C@H]12	36.4%
CCOCCNC(=O)C1CCC(=O)N(CCc2ccc(Cl)cc2)C1 (centres undefined)	42.5%
CN(C)CCCN(CCC#N)C(=O)Nc1ccc2[nH]ccc2c1	35.9%
CS(=O)(=O)Nc1cccc(C(=O)Nc2ccc3c(c2)C(=O)NC3)c1	-13.2%
O=C(NCCc1ccc(Cl)s1)NCc1nnc2n1CCCC2	21%
Cn1cc(CC2CC(=O)N(Cc3ccccc3OC(F)F)C2=O)cn1 (centres undefined)	33.1%
COCC(=O)N1CCC2(CC1)CC(CC(=O)NC1CC1)c1ccccc12 (centres undefined)	25.6%
Cc1cccc(C2CCCN(S(=O)(=O)c3cccnc3)C2)n1 (centres undefined)	19.36%
COc1nccc(N2CC[C@@H](N3CCN(C)CC3)[C@H](O)C2)c1C#N	-3.77%
COC(=O)CN1CCSC(c2ccccc2)C1 (centres undefined)	48.2%
COc1ccccc1OCCc1cc(C2CCNC2)n[nH]1 (centres undefined)	41.2%
O=C(c1cccc(F)c1)N1CCN2C[C@H](OCc3cccnc3)C[C@H]2C1	17.1%
CN(CCCOc1ccccc1)C(=O)c1csc(-c2nnc[nH]2)n1	53.9%
CC1(c2nccs2)CCN(C(=O)CCN2CCOCC2)CC1	23.3%
Cc1ccccc1COCCOCn1c(C)cc(=O)[nH]c1=O	51.3%
N#Cc1ccc(OCCN2CCc3cncnc3C2)cc1	9.54%
Cc1cnn(C2CCCN(C(=O)c3cc(C4CC4)on3)C2)c1 (centres undefined)	59%
CC(C)Nc1nc2c(c(NC3CC3)n1)CN(C(=O)c1ccnnc1)CC2	65.9%
NC(=O)c1cccc(CCNCc2cccs2)c1	27.7%

SMILES	INHIBITION
COc1ccc(C2=Nn3c(CCN)nnc3-c3ccccc3C2)cc1	21.7%
CN1CCC2(CCCN(S(=O)(=O)c3ccc(-c4cnco4)s3)C2)C1 (centres undefined)	37.3%
CCn1cnnc1CCNc1nc(C)cc(C)c1C#N	32.775%
Cc1nn(C)c(=O)c2nn(-c3cccc(Cl)c3)c(C)c12	37.2%
N#CCCN(CC1CCCO1)C(=O)c1ccc2nonc2c1 (centres undefined)	2.59%
Cc1nn(C)c(C)c1C1COCCN1C(=O)CC(C)(C)C (centres undefined)	62.2%
COc1cc(CN2CCC(O)(c3ccc(C)cn3)CC2)cc(Cl)c1OC	51.3%
CN(Cc1ccccc1-n1cccn1)c1nc(N)nc2c1CCNCC2	-18%
Cc1ccnc(NCCNC(=O)C2CC3(CCNCC3)CN2C)c1 (centres undefined)	-17.9%
CCc1cc(-c2cc[nH]n2)nc(N2CCCC2)n1	14.6%
O=C(NCC1CCOCC1)[C@@H]1C[C@@H]2[C@@H](CCN2Cc2ccoc2)O1	12.5%
CSc1nccc(N2CCC3(CCCN(Cc4cccc(C)c4)C3)C2)n1 (centres undefined)	69.9%
O=C(CCN1CCCC(CC2CC2)(C(=O)O)C1)NC1CCCC1 (centres undefined)	60.7%
CC(=O)N1CC(=O)N(c2ccsc2)CC12CCN(Cc1ccoc1)C2 (centres undefined)	-3.58%
CC(C)Cc1nc(CN2CCN(CC(O)c3ccccc3)CC2)no1 (centres undefined)	23.5%
CN(C)CCN1C(=O)CCC12CCN(Cc1cccs1)CC2	29.7%
c1cn(Cc2ccc(N3CCCN(C4CCCC4)CC3)nc2)cn1	13.5%
Cc1cc(CN2CCCN(c3ccc(C#N)cc3)CC2)no1	29.17%
Cn1cc(C2CCCN2Cc2cscn2)cn1 (centres undefined)	42%
CN1CCN(c2ccc(NS(=O)(=O)c3ccc(Cl)s3)cc2C(=O)O)CC1	-12.6%
CN1C(=O)CCC12CCC(NCc1ccsc1)CC2 (centres undefined)	8.74%
Cc1csc(CN2CC[C@H]3C[C@@H](c4nnc(C)[nH]4)O[C@@H]3C2)n1	72.3%
COc1cc(CN2CC[C@@H](N3CCCCCC3)[C@H](O)C2)cc(Cl)c1OC	1.56%
COc1c(CNC(c2ccccc2)c2nccn2C)c(C)nn1C (centres undefined)	39.4%
